Drawing on PubChem BioAssay (NCI), this text covers growth inhibition for ten compounds.

The panel holds about 79,000 compounds, 15% with a hit somewhere; the sample as a whole holds those more often. Values without a mark were called inactive. Active and inactive are the calls of the source. No stated cut-off is given here; in the data, active means growth inhibition above about 70%; inactive means the rest.

Assay [1] can be described thus: NCI Yeast Anticancer Drug Screen. Data for the rad50 strain (AID 155).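 Further: 0% = growth of vehicle-only cultures of the same strain.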 The conditions noted are these: S. cerevisiae rad50 strain growth inhibition, active compounds read high. Summed up:
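Cells are treated with compound, grown, and their growth is then scored against vehicle-only cultures of the same repair-deficient yeast strain.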

Assay [2] in a line: NCI Yeast Anticancer Drug Screen. Data for the mec2-1 strain (AID 157). The conditions noted are these: S. cerevisiae mec2-1 strain, active compounds read high. The method, boiled down: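 Growth inhibition is read against vehicle-treated controls after compound exposure of the mec2-1 yeast strain, which is defective in DNA damage repair or cell cycle control.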
The nature of assay [3]: NCI Yeast Anticancer Drug Screen. Data for the sgs1 mgt1 strain (AID 161).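 Further: 0% = growth of cultures given vehicle only.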 The settings on record: S. cerevisiae sgs1 mgt1 strain, active compounds read high. Summed up:
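Compounds are added to genetically altered yeast, and growth is compared with cultures given vehicle alone to give percent inhibition.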

A short description of assay [4]: NCI Yeast Anticancer Drug Screen. Data for the cln2 rad14 strain (AID 165).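 Further: 0% = growth equal to vehicle treated cultures.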 The settings on record: S. cerevisiae cln2 rad14 strain, active compounds read high. Summed up:
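Growth inhibition, relative to vehicle-treated controls, is the read-out. The test organism is a yeast strain with defined genetic alterations, cln2 rad14.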

Assay [5] can be described thus: NCI Yeast Anticancer Drug Screen. Data for the bub3 strain (AID 167). The settings on record: S. cerevisiae bub3 mutant strain, active compounds read high. The method, boiled down:
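Part of a panel of yeast mutants defective in DNA damage repair or cell cycle regulation. Each strain is grown with compound, and inhibition is calculated relative to solvent-treated cultures.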

The nature of assay [6]: NCI Yeast Anticancer Drug Screen. Data for the mlh1 rad18 strain (AID 175). The settings on record: S. cerevisiae mlh1 rad18 strain growth inhibition, active compounds read high. Summed up:
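Cells of a genetically altered yeast strain, deficient in DNA damage repair, were treated with compound. Their growth was then compared with that of vehicle-treated cultures to give inhibition.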

The mark [7] stands for this setting: at 5.0 µM (retest, dose inferred, filed as 0.5).
Where [8] appears, read: at 50.0 µM (retest, dose inferred, filed as 5.0).

As to `CCCCc1[nH]ccc2c(C)c3nc4ccccc4c3cc12`, the growth inhibition in assay [1] (setting [7]) was 6%; in assay [1] (setting [8]) it was 93% (active); in assay [1] (at 50.0 µM) it was 96.8% (active); in assay [2] (setting [7]), -8%; in assay [2] (setting [8]) it was 96% (active); in assay [2] (at 50.0 µM) it was 91.2% (active). For the same compound, the growth inhibition in assay [3] (setting [7]) was -14%; in assay [3] (setting [8]) it was 96% (active); in assay [3] (at 50.0 µM), 97.5% (active); in assay [4] (setting [7]), 2%; in assay [4] (setting [8]) it was 95% (active); in assay [4] (at 50.0 µM) it was 92.1% (active). For the same compound, the growth inhibition in assay [5] (setting [7]) is 0%; in assay [5] (setting [8]), 94% (active); in assay [5] (at 50.0 µM), 88.7% (active); in assay [6] (setting [7]), 21%; in assay [6] (setting [8]), 95% (active); in assay [6] (at 50.0 µM), 98.4% (active).

Take `CS(=O)(=O)c1ccc(C[N+]23CN4CN(CN(C4)C2)C3)cc1`: the growth inhibition is -9% in assay [1] (setting [7]); -2% in assay [1] (setting [8]); -8.25% in assay [1] (at 50.0 µM); 0% in assay [2] (setting [7]); 13% in assay [2] (setting [8]); 14.7% in assay [2] (at 50.0 µM). Moreover, the growth inhibition in assay [3] (setting [7]) was -20%; in assay [3] (setting [8]) it was -5%; in assay [3] (at 50.0 µM), -0.8%; in assay [4] (setting [7]), -8%; in assay [4] (setting [8]), -4%; in assay [4] (at 50.0 µM), 43.4%. The growth inhibition was -4% in assay [5] (setting [7]); 6% in assay [5] (setting [8]); -4.75% in assay [5] (at 50.0 µM); -9% in assay [6] (setting [7]); -4% in assay [6] (setting [8]); 1.85% in assay [6] (at 50.0 µM).

In the case of `C/C(=N\NC(=O)c1ccc([N+](=O)[O-])cc1)c1ccccc1`, the growth inhibition in assay [1] (setting [7]) is 8%; in assay [1] (setting [8]), -5%; in assay [1] (at 50.0 µM), -2.65%; in assay [2] (setting [7]), -19%; in assay [2] (setting [8]), -1%; in assay [2] (at 50.0 µM), -5.45%. Besides, the growth inhibition in assay [3] (setting [7]) is 6%; in assay [3] (setting [8]) it was -6%; in assay [3] (at 50.0 µM), 10.3%; in assay [4] (setting [7]) it was 2%; in assay [4] (setting [8]), 11%; in assay [4] (at 50.0 µM), -7.95%. For the same compound, the growth inhibition in assay [5] (setting [7]) is 9%; in assay [5] (setting [8]) it was 14%; in assay [5] (at 50.0 µM), 38.8%; in assay [6] (setting [7]) it was 15%; in assay [6] (setting [8]), 26%; in assay [6] (at 50.0 µM), -7.2%.

Turning to `CC(=O)OCc1cc2ccccc2nc1C(Br)(Br)Br`, the growth inhibition in assay [1] (setting [7]) was -11%; in assay [1] (setting [8]) it was 95% (active); in assay [1] (at 50.0 µM), 96% (active); in assay [2] (setting [7]) it was -6%; in assay [2] (setting [8]), 95% (active); in assay [2] (at 50.0 µM) it was 95.8% (active). Moreover, the growth inhibition is 39% in assay [3] (setting [7]); 99% (active) in assay [3] (setting [8]); 97.5% (active) in assay [3] (at 50.0 µM); -4% in assay [4] (setting [7]); 96% (active) in assay [4] (setting [8]); 96.7% (active) in assay [4] (at 50.0 µM). For the same compound, the growth inhibition in assay [5] (setting [7]) was 62%; in assay [5] (setting [8]), 99% (active); in assay [5] (at 50.0 µM), 95.2% (active); in assay [6] (setting [7]), 39%; in assay [6] (setting [8]) it was 96% (active); in assay [6] (at 50.0 µM) it was 96.7% (active).

On to `CCN(CC)CCNc1ccc(C)c2oc3ccc(O)cc3c(=O)c12`, for which the growth inhibition in assay [1] (setting [7]) was 39%; in assay [1] (setting [8]), 96% (active); in assay [1] (at 50.0 µM), 99% (active); in assay [2] (setting [7]), 27%; in assay [2] (setting [8]), 29%; in assay [2] (at 50.0 µM), 75.5% (active). The growth inhibition is -1% in assay [3] (setting [7]); 29% in assay [3] (setting [8]); 81.5% (active) in assay [3] (at 50.0 µM); 1% in assay [4] (setting [7]); 22% in assay [4] (setting [8]); 25.1% in assay [4] (at 50.0 µM). Besides, the growth inhibition was -4% in assay [5] (setting [7]); 41% in assay [5] (setting [8]); 81.7% (active) in assay [5] (at 50.0 µM); -1% in assay [6] (setting [7]); 43% in assay [6] (setting [8]); 95.8% (active) in assay [6] (at 50.0 µM).

Regarding `O=C(NC[N+]12CCO[B-]1(c1ccc(Br)cc1)OCC2)c1ccccc1O` (stereo not given), the growth inhibition was 10% in assay [1] (setting [7]); 48% in assay [1] (setting [8]); 65.2% in assay [1] (at 50.0 µM); 11% in assay [2] (setting [7]); 43% in assay [2] (setting [8]); 56.2% in assay [2] (at 50.0 µM). Also, the growth inhibition in assay [3] (setting [7]) was 23%; in assay [3] (setting [8]) it was 51%; in assay [3] (at 50.0 µM), 60.2%; in assay [4] (setting [7]), -4%; in assay [4] (setting [8]) it was 38%; in assay [4] (at 50.0 µM), 21.3%. The growth inhibition in assay [5] (setting [7]) is 26%; in assay [5] (setting [8]) it was 63%; in assay [5] (at 50.0 µM), 61.5%; in assay [6] (setting [7]), 24%; in assay [6] (setting [8]) it was 72% (active); in assay [6] (at 50.0 µM), 87.9% (active).

On to `COc1cccc(/C=C2\CCCc3ccccc3C2=O)c1`, for which the growth inhibition was 1% in assay [1] (setting [7]); 20% in assay [1] (setting [8]); 52.4% in assay [1] (at 50.0 µM); 7% in assay [2] (setting [7]); 45% in assay [2] (setting [8]); 22.3% in assay [2] (at 50.0 µM). In addition, the growth inhibition in assay [3] (setting [7]) was 14%; in assay [3] (setting [8]) it was 67%; in assay [3] (at 50.0 µM), 80.3% (active); in assay [4] (setting [7]), -7%; in assay [4] (setting [8]), 6%; in assay [4] (at 50.0 µM), 26.6%. The growth inhibition in assay [5] (setting [7]) is 72% (active); in assay [5] (setting [8]), 87% (active); in assay [5] (at 50.0 µM), 74.4% (active); in assay [6] (setting [7]) it was 10%; in assay [6] (setting [8]), 60%; in assay [6] (at 50.0 µM), 63.6%.

Consider `CC(=O)OC(OC(C)=O)c1ccc2ccc3cccc4ccc1c2c34`, for which the growth inhibition in assay [1] (setting [7]) is 16%; in assay [1] (setting [8]), 89% (active); in assay [1] (at 50.0 µM) it was 63.4%; in assay [2] (setting [7]) it was -1%; in assay [2] (setting [8]), 78% (active); in assay [2] (at 50.0 µM) it was 45.8%. Moreover, the growth inhibition is -16% in assay [3] (setting [7]); 84% (active) in assay [3] (setting [8]); 61% in assay [3] (at 50.0 µM); 3% in assay [4] (setting [7]); 78% (active) in assay [4] (setting [8]); 45.2% in assay [4] (at 50.0 µM). Further, the growth inhibition in assay [5] (setting [7]) is -17%; in assay [5] (setting [8]), 85% (active); in assay [5] (at 50.0 µM) it was 69%; in assay [6] (setting [7]), -3%; in assay [6] (setting [8]) it was 89% (active); in assay [6] (at 50.0 µM), 71.7% (active).

Consider `O=[N+]([O-])c1ccc2nc(-c3ccc(Cl)cc3)[nH]c2c1`, for which the growth inhibition in assay [1] (setting [7]) was 0%; in assay [1] (setting [8]), 91% (active); in assay [1] (at 50.0 µM), 71.5% (active); in assay [2] (setting [7]) it was -1%; in assay [2] (setting [8]) it was 89% (active); in assay [2] (at 50.0 µM), 72.8% (active). The growth inhibition in assay [3] (setting [7]) was -2%; in assay [3] (setting [8]), 89% (active); in assay [3] (at 50.0 µM), 75.4% (active); in assay [4] (setting [7]) it was -6%; in assay [4] (setting [8]) it was 83% (active); in assay [4] (at 50.0 µM), 72.6% (active). The growth inhibition in assay [5] (setting [7]) was 1%; in assay [5] (setting [8]), 95% (active); in assay [5] (at 50.0 µM), 81.9% (active); in assay [6] (setting [7]) it was -15%; in assay [6] (setting [8]), 94% (active); in assay [6] (at 50.0 µM) it was 78.8% (active).

Consider `CN(C)CCNC(=O)c1cccc2ccc(-c3ccc(-c4ccccc4)cc3)nc12`, for which the growth inhibition was 4% in assay [1] (setting [7]); 99% (active) in assay [1] (setting [8]); 99.2% (active) in assay [1] (at 50.0 µM); -1% in assay [2] (setting [7]); 98% (active) in assay [2] (setting [8]); 99.6% (active) in assay [2] (at 50.0 µM). In addition, the growth inhibition in assay [3] (setting [7]) is -1%; in assay [3] (setting [8]) it was 99% (active); in assay [3] (at 50.0 µM), 99.2% (active); in assay [4] (setting [7]), 1%; in assay [4] (setting [8]), 99% (active); in assay [4] (at 50.0 µM) it was 98.5% (active). The growth inhibition in assay [5] (setting [7]) is -41%; in assay [5] (setting [8]), 99% (active); in assay [5] (at 50.0 µM) it was 99.1% (active); in assay [6] (setting [7]) it was 0%; in assay [6] (setting [8]), 99% (active); in assay [6] (at 50.0 µM) it was 99.4% (active).
